Assay results published in the supplement of paper PMC9694430.

system: LOC_OS02G54510-cb004; assay: thermal shift delta Tm vs DMSO control; higher = stronger stabilization (binding); settings: 12.5 µM; protein concentration 2 µM
How it was run: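 Purified, E. coli-expressed rice kinase domain constructs were tested by differential scanning fluorimetry in 96-well plates: 19.5 μl of 2 μM kinase in 100 mM potassium phosphate pH 7.5, 150 mM NaCl, 10% glycerol, 5 × SYPRO Orange, plus compound in DMSO. Fluorescence was read from 25°C to 95°C at 0.05°C/s. Melting temperatures came from Boltzmann fits, and the shift is the triplicate mean relative to protein with DMSO alone.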

Compared with `CCCCCCCCCCCCCCCCn1cc[n+](Cc2ccccc2)c1C`, `CCCCCCCCCCCCCCCCCCOP(=O)([O-])OC1CC[N+](C)(C)CC1` [Perifosine (KRX-0401)] is higher in “thermal shift delta Tm” value: -1.83 °C for the first, -1.77 °C for the second.

Going from `O=C(/C=C/c1ccc(O)c(O)c1)c1ccc(O)cc1O` [Butein] to `Cc1cc([C@@H](C)Nc2ccccc2C(=O)O)c2nc(N3CCOCC3)cc(=O)n2c1`, the “thermal shift delta Tm” value rises from 0.39 °C to 0.49 °C.

Compared with `NC(=O)c1ncn([C@@H]2O[C@H](CO)[C@@H](O)[C@H]2O)c1N` [AICAR (Acadesine)], `COCCOc1ccc2c(c1)ncn2-c1ccc2cccc(N3CCC(N)CC3)c2n1` is higher in “thermal shift delta Tm” value: 0.42 °C for the first, 0.43 °C for the second.

First: COc1ccc(-c2ccc3c(N4CCOCC4)nc(N4C[C@@H](C)O[C@@H](C)C4)nc3n2)cc1CO
Second: O=c1nc(N2CCOCC2)oc2c(-c3cccc4c3sc3ccccc34)cccc12
The “thermal shift delta Tm” value of the first is higher: -0.13 °C for the first, -0.35 °C for the second.

Compared with `Cc1cc(Nc2nc(N[C@@H](C)c3ccc(F)cc3)c(C#N)cc2F)n[nH]1`, `Cn1cc(-c2ccc3nnc(C(F)(F)c4ccc5ncccc5c4)n3n2)cn1` is lower in “thermal shift delta Tm” value: 2.52 °C for the first, -0.14 °C for the second.

Going from `Cc1cc(C(C)Nc2ccccc2)c2nc(N3CCOCC3)cc(=O)n2c1` (stereo not given) to `CC(C)c1cnn2c(NCc3ccccc3)cc(NCCCCCCN)nc12`, the “thermal shift delta Tm” value rises from 0.09 °C to 0.22 °C.

Compared with `COc1cc(N2CCC(N(C)C)CC2)ccc1Nc1ncc(Cl)c(Nc2ccccc2P(C)(C)=O)n1`, `COc1ccc(-c2ccc3ncc4c(c3c2)n(-c2ccc(N3CCNCC3)c(C(F)(F)F)c2)c(=O)n4C)cn1` is higher in “thermal shift delta Tm” value: 0.23 °C for the first, 0.44 °C for the second.

`CC(C)NC(=O)C1CCC(n2c(NC(=O)c3ccc(F)cc3)nc3ccc(CN4CCC(C(C)(C)O)CC4)cc32)CC1` (stereo not given) [Belizatinib (TSR-011)] was tested, and the “thermal shift delta Tm” value was 1.61 °C.
